Compound activity: PubChem, National Center for Advancing Translational Sciences (NCATS)
D1 antag: human D1 dopamine receptor antagonism. HEK293 TREx D1 cells, calcium flux, dopamine EC80; active compounds read low. P21728. activity change, negative = inhibition, % at 10 µM. actives 3.2% (n = 360,000); in the data active = activity change below about -30%; note: % is set by controls: 0 for no effect and ±100 for the full control effect
Target sequence (P21728 whole entry, looked up): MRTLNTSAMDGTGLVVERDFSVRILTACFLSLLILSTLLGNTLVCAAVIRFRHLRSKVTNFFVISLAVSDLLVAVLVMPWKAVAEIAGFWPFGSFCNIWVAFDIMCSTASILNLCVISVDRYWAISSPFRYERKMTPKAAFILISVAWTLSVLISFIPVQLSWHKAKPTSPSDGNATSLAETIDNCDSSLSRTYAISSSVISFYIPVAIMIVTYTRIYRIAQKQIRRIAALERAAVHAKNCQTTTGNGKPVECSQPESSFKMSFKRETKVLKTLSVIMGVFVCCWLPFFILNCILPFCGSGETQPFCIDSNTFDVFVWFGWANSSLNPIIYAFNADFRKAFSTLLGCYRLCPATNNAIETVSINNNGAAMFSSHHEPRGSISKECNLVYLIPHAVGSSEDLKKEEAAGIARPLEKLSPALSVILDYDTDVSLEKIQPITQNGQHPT
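Using tetracycline-induced force-coupled D1 Hek293 cells and a calcium dye, signals were followed for 180 s after compound, then for 180 s after EC80 dopamine, to detect inhibitors.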
TRHR agonist-1: agonists of human TRH receptor. P34981. TRHR cells, calcium flux fluo-8, FDSS agonist mode. activation, % at 2 µM. actives 0.18% (n = 360,000). AID 493084; in the data active = activation above about 30%; note: 0% is about no effect
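Read-out: compound-evoked intracellular calcium rise in TRHR cells, fluo-8 dye, kinetic FDSS fluorescence at 1 s/cycle following a 10-cycle baseline. Cells cultured overnight before dye loading (30 min–1.5 h, RT).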
D1 potentiator: enhances dopamine response at the human D1 receptor; HEK293 TREx D1 cells, calcium flux, dopamine EC20 potentiation; potentiation, % at 10 µM; actives 0.036% (n = 360,000); P21728; in the data active = potentiation above about 30%; note: 0% is about no effect
Epigenetic reg: derepresses silenced GFP reporter in murine cells | actives 0.2% (n = 280,000) | murine LDR cells, GFP reporter derepression, 30 h | Potency, µM (series often up to 53.9 µM), for inactives: top-dose GFP activation, actives largely listed as activators; note: potency is the fitted concentration of half-maximal effect; % of control where 0% means no effect; nearly all actives have a fitted effect of over 60% in size
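In this reporter-derepression format, murine cells bearing a silenced integrated CMV-GFP locus incubate with test compound (30 h, 37 C), then are washed and imaged; fluorescent objects of 20–120 um count as induced cells.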
TRHR enhancer-1: allosteric enhancers of human TRH receptor | P34981 | TRHR cells, fluo-8 calcium fluorescence, EC20 TRH enhancement | enhancement, % at 2 µM | actives 0.66% (n = 360,000) | AID 493056; in the data active = enhancement above about 30%; note: 0% is about no effect
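Enhancer read-out: after compound pinning and an initial kinetic agonist-mode read, an EC20 of TRH (10 nM final) was injected and fluo-8 calcium signal (Ex 480/Em 530) followed at 1 s/cycle for 100 cycles in TRHR-expressing cells.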
D1 ag: human D1 receptor agonism; P21728; activation, % at 2 µM; HEK293 T-REx D1 cells, calcium flux, agonist mode; AID 504660; actives 1% (n = 360,000); in the data active = activation above about 30%; note: 0% is about no effect
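Agonism was scored from calcium flux recorded over 180 s (1 read/s) after pintool compound addition, following a 10-cycle baseline. Cells were inducible force-coupled HEK293 TREx D1, plated overnight at 30 C and loaded with no-wash calcium dye.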
TRHR enhancer-2: confirmation of human TRH receptor allosteric enhancers; shares compounds with TRHR enhancer-1; TRH receptor cell assay, enhancer confirmation qHTS; activity change, negative = inhibition, % at 46.1 µM; 970 tested, under 10 active; AID 493076;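 note: compound effect scored on response to added TRH at EC20 of 10 nM; 0% is about no effect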
TRHR agonist-2: confirmation of human TRH receptor agonists. shares compounds with TRHR enhancer-1. TRHR-expressing cells, agonist activation read-out. Potency, µM (highest dose often 46.1 µM), inactives show top-dose activation, most hits filed as activators. actives 8% (n = 970); note: potency is the fitted concentration of half-maximal effect; 0% is about no effect; nearly all actives have a fitted effect of over 75% in size
An asterisk follows results filed as active; ? = inconclusive; · = no result given. Rows were chosen to be rich in hits. Some 4.6% of all compounds tested hit in one or more screens of this group. Unless noted, calls come from the whole dose curve; as a rule, active = well fitted curve in the direction sought with a large enough effect; inconclusive = small, poorly fitted or top-dose-only effect, or another doubt; inactive = no such curve, though single readings can be large; an effect the other way counts as inactive or inconclusive.

SMILES | D1 antag | TRHR agonist-1 | D1 potentiator | Epigenetic reg | TRHR enhancer-1 | D1 ag | TRHR enhancer-2 | TRHR agonist-2
CCCCN1C(=O)/C(=C/C=C2/CC(C)(C)CN2C)SC1=S | 12 | 39* | -4 | 14µM* | -1 | 128* | 3 | 9.2µM*
CCN(CC)CCCNC(=S)N1CCN(c2nc(-c3ccccc3)cs2)CC1 | -37* | 2 | -19 | · | 42* | 29 | -9 | ?
COc1ccc(NC(=O)c2cc(-c3ccccc3)on2)cc1OC | 2 | 0 | 3 | · | 1 | 5 | · | ·
CC1Cc2cc(/C(O)=C3/C(=O)C(=O)N(CCN4CCOCC4)C3c3ccc(N(C)C)cc3)ccc2O1 (centres undefined) | -4 | 0 | -5 | · | 42* | 6 | -3 | 2%
O=C(N/N=C/c1c(O)n(-c2ccccc2Cl)c(=O)c2ccccc12)c1cccnc1 | 1 | 29 | 0 | -1% | 40* | 28 | 8 | ?
CC1CC(C)CN(C(=O)COC(=O)c2ccc(Cl)nc2)C1 (centres undefined) | -18 | 1 | -5 | · | 45* | 1 | -1 | 1%
CC(C)CCNC(=O)CCn1c(=S)oc2ccccc21 | -9 | 0 | -6 | -2% | 53* | 0 | 0 | 2%
NC(=O)CSc1nnc(SCc2ccc(F)cc2)s1 | · | 31* | -4 | 2% | 0 | 1 | -1 | 2%
CC[N+](C)(C)CC/C=C1/c2ccccc2Sc2ccc(Cl)cc21 | -17 | -1 | -3 | 0% | 4 | 0 | · | ·
O=c1c(S(=O)(=O)c2ccccc2)cn(Cc2ccc(F)cc2)c2cc(N3CCCC3)c(F)cc12 | 9 | 0 | -4 | 1% | 77* | -2 | -8 | -1%
CC(C)CNC1CCS(=O)(=O)C1 (centres undefined) | -13 | -1 | 10 | -1% | -2 | 1 | · | ·
CC(=O)Nc1ccc(S(=O)(=O)N2CCN(c3cc(C)ccc3C)CC2)cc1 | 7 | 0 | 0 | -1% | 3 | 2 | · | ·
COc1ccc(-c2[nH]c(-c3ccccc3)nc2SCC(=O)Nc2nccs2)cc1 | -4 | 0 | -2 | 4% | 1 | -4 | · | ·
O=C(C1=NN(c2ccccc2)C2C(=O)N(c3ccccc3)C(=O)C12)c1ccccc1 (centres undefined) | -32* | 33* | 25 | 0% | -5 | 324* | ? | 18µM*
CN(C)Cc1c(O)ccc2c1O/C(=C\C=C\c1ccccc1)C2=O | 7 | 28 | 1 | -2% | -3 | 45* | -3 | 18µM*
CCCCn1c(CNC(=O)C23CC4CC(CC(C4)C2)C3)nnc1SCC(=O)Nc1ccccc1 | 11 | 0 | 2 | 1% | -8 | 1 | · | ·
Cc1ccc(C(=O)CCNc2cccc(Br)c2)o1 | -13 | -1 | -5 | -1% | 66* | 1 | -10 | 2%
O=C(CNC(=O)c1ccco1)Nc1ccc(OC(F)F)cc1 | 6 | 0 | -6 | · | 50* | 3 | -4 | -1%
Cc1cc(C)cc(NC(=O)[C@H](Cc2c[nH]c3ccccc23)NC(=O)[C@@H]2Cc3ccccc3CN2)c1 | -20 | 0 | 6 | · | 0 | 3 | · | ·
O=C(Nc1ccccc1)/C(=C/c1ccc2c(c1)OCO2)NC(=O)c1ccco1 | 0 | 0 | -7 | ? | 52* | 3 | 2 | 0%
N#C/C(=C/c1ccc(F)cc1)c1nc(CCN2C(=O)c3ccccc3C2=O)cs1 | -18 | 28 | -8 | -2% | 7 | 22 | -1 | 3%
CC1=C(c2ccc(Cl)cc2)S(=O)(=O)NC1=NCCCN1CCN(c2cc(C)ccc2C)CC1 | 6 | 0 | 0 | 0% | -1 | 0 | · | ·
CC(=O)Nc1ccc(OCC(O)Cn2cnc3ccccc32)cc1 (centres undefined) | -12 | 1 | -4 | 4% | 2 | 2 | · | ·
COc1ccc(-c2cnc(C)o2)cc1S(=O)(=O)Nc1ccc(F)cc1F | 19 | -1 | 0 | 1% | -5 | 2 | · | ·
COc1ccc(CCN2C(=O)CC(Cc3cccc(C)c3)C2=O)cc1OC (centres undefined) | 6 | -1 | 0 | -4% | 1 | 4 | · | ·
SMILES | D1 antag | TRHR agonist-1 | D1 potentiator | Epigenetic reg | TRHR enhancer-1 | D1 ag | TRHR enhancer-2 | TRHR agonist-2
COc1ccc(N2CCN(CC(=O)N3c4ccccc4CC3C)CC2)cc1 (centres undefined) | 5 | 0 | -3 | · | 41* | 2 | ? | 1%
O=C(CN(Cc1ccccc1Cl)C(=O)c1csnn1)NCc1ccc2c(c1)OCO2 | -7 | 0 | -7 | · | 51* | -1 | -11 | 4%
Cn1nccc1C(=O)Nc1sc2c(c1C(N)=O)CCCC2 | 2 | 32* | -2 | -9% | 2 | 2 | -1 | 3%
COc1cccc(-n2nc(C(=O)O)c3ccccc3c2=O)c1 | 27 | 1 | -2 | -1% | -3 | 2 | · | ·
COc1ccc(CNC(=O)c2cc(C3CC3)nc3c2cnn3C(C)C)cc1 | -5 | -1 | -3 | · | 43* | 1 | -12 | ?
CCCN1CCC(CCOc2ccccc2)(C(=O)OCC)CC1 | 2 | 0 | -2 | · | 56* | 3 | -4 | 1%
Cc1cc2c(s1)c1cnn(Cc3c(F)ccc(F)c3Cl)c(=O)c1n2C | 5 | 1 | 5 | · | 2 | 7 | · | ·
O=C(CN1CCN(c2ccccc2F)CC1)c1ccc(O)cc1O | -8 | 0 | -6 | · | 94* | 3 | -7 | -1%
COc1ccc(OC)c(NC(=O)CSc2ccnc(=O)[nH]2)c1 | · | 0 | 4 | 7% | -1 | -2 | · | ·
CNc1oc(-c2ccco2)nc1C#N | 9 | 0 | -3 | -1% | 6 | 0 | · | ·
COc1ccc(Br)cc1CNC(=O)c1cnc2sc(N3CCCCCC3)nn2c1=O | -5 | 0 | -6 | 1% | 0 | 1 | · | ·
CN(Cc1ccccc1)C(=O)Nc1ccc2c(c1)N(C)C(=O)c1ccccc1S2 | -16 | 0 | -2 | -1% | -10 | 4 | · | ·
COc1ccc(C)cc1NC(=O)C1COc2ccccc2C1 (centres undefined) | 6 | 0 | 0 | 2% | 2 | 2 | · | ·
